A selection: hits, their analogues and other compounds. The true share with any hit is near 3%.
Nrf2 inh – blocks Nrf2 signaling. A549 ARE-Fluc reporter, luciferase luminescence, 18-24 h. Potency, µM (series often up to 46 µM), inactives show top-dose activity change, negative = inhibition, most hits filed as inhibitors. 360,000 compounds, 2.1% hits. AID 504444; note: % is set by controls: 0 for no effect and ±100 for the full control effect; nearly all actives have a fitted effect of over 60% in size
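Nrf2 activity is the BugLite luminescence, read 15 min after reagent at room temperature, following CellTiter-Fluor cytotoxicity readout (30 min, 37C). Compound titrations were applied for 18-24 h to 5000 A549 ARE_Fluc cells/well in 5% FBS OPTI-MEM.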
Nrf2 activator – activates Nrf2 signaling; 410,000 compounds, 0.31% hits; AREc32 ARE-luciferase reporter (MCF7-derived line), luminescence, 24 h; Potency, µM (series often up to 46.1 µM), without a hit: at the highest dose activation, most hits filed as activators; note: % of control where 0% means no effect; nearly all actives have a fitted effect of over 65% in size
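Each well held 1000 AREc32 cells, which were incubated with compound for 24 hr at 37 deg C after overnight attachment, and ARE reporter activity was quantified by firefly luciferase luminescence.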
A549 tox – counter-screen for Nrf2 inhibitors: cytotoxicity in A549 cells | A549 ARE-Fluc cells, CellTiter-Fluor viability, 18-24 h | Potency, µM (top dose mostly 46 µM), without a hit: at the highest dose activity change, negative = cytotoxicity, actives largely listed as inhibitors | 390,000 compounds, 0.16% hits; note: % is set by controls: 0 for no effect and ±100 for the full control effect
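Cytotoxicity counterscreen: CellTiter-Fluor fluorescence was measured in A549 ARE_Fluc cells after 18-24 h of compound exposure in a concentration series. The subsequent BugLite luminescent read reports ARE-luciferase activity.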
GALK inh – inhibitors of human galactokinase; Potency, µM (highest dose often 57.5 µM), inactives show at the highest dose activity change, negative = inhibition, most hits filed as inhibitors; AID 1868; Purified GALK, Kinase-Glo residual ATP luminescence; P51570; 270,000 compounds, 0.007% hits; note: % is set by controls: 0 for no effect and ±100 for the full control effect
Target sequence (P51570 whole entry, looked up): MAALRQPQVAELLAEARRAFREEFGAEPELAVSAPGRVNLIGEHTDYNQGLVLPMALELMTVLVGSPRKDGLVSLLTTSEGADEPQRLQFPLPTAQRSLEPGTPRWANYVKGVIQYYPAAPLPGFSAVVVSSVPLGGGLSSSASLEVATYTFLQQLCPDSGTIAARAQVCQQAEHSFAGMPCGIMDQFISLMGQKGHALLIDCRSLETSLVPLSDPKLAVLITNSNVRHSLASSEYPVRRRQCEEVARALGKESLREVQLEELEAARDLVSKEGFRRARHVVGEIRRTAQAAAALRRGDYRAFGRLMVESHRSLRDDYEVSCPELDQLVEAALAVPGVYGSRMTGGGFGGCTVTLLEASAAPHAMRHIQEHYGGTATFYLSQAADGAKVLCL
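Quantitative HTS: GALK 5 nM, ATP 35 uM, galactose 100 uM, 1 h room temperature, then luciferase-based ATP detection.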
rTrxR1 inhibitor – inhibitors of rat thioredoxin reductase 1; 390,000 compounds, 1% hits; O89049; recombinant rTrxR1, NADPH fluorescence consumption, selenite substrate; Potency, µM (highest dose often 114 µM), for inactives: at the highest dose activity change, negative = inhibition, most hits filed as inhibitors; note: % is set by controls: 0 for no effect and ±100 for the full control effect; nearly all actives have a fitted effect of over 65% in size
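Rat TrxR1 (90 nM in the dispensed reagent) was pre-reduced with 400 uM NADPH for 5 min at room temperature, then incubated with compound for 15 min. After 400 uM selenite was added, NADPH fluorescence (Ex 340/Em 450 nm) was followed for 8 min.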
TrxR1 substrate – substrates of rat thioredoxin reductase 1. O89049. purified TrxR1 substrate turnover, NADPH consumption readout. Potency, µM (doses to about 114 µM), for inactives: top-dose activity change, negative = substrate turnover. 390,000 compounds, 0.01% hits. AID 588456; note: % is set by controls: 0 for no effect and ±100 for the full control effect; nearly all actives have a fitted effect of over 50% in size
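Rat TrxR1, dispensed at 90 nM, was prereduced with 400 uM NADPH (final) for 5 min at ~22 deg C, then incubated with compound 15 min before 400 uM selenite. A first-read NADPH fluorescence drop versus no-compound background flagged substrates.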
An asterisk follows results filed as active; u = inconclusive; x = no result shown; [ ] = another dose, or the depositor's remark. Calls come from the whole dose curve; as a rule, active = well fitted curve in the direction sought with a large enough effect; inconclusive = small, poorly fitted or top-dose-only effect, or another doubt; inactive = no such curve, though single readings can be large; an effect the other way counts as inactive or inconclusive. Potency is the fitted concentration of half-maximal effect.

SMILES	Nrf2 inh	Nrf2 activator	A549 tox	GALK inh	rTrxR1 inhibitor	TrxR1 substrate
O=C(CCS(=O)(=O)c1nc(-c2cccs2)cc(C(F)(F)F)n1)Nc1cc(Br)ccc1O	u	u	u	x	14µM*	35%
C[C@@H]1C[C@H]2[C@@H]3CCC4=CC(=O)C=C[C@]4(C)[C@@]3(F)[C@@H](O)C[C@]2(C)[C@@]1(O)C(=O)COP(=O)(O)O	0.023µM*	-1%	-2%	-1%	25%	5%
Cc1ccc(S(=O)(=O)NCC(C)n2nc(C)cc2C)cc1 (stereo not given)	-10%	0%	0%	0%	1%	-1%
Nc1nc(Sc2ccc([N+](=O)[O-])cc2[N+](=O)[O-])n[nH]1	1%	u	-3%	-2%	u	-3%
C#CCSc1nccc(-c2nn(-c3ccc(C)cc3)ccc2=O)n1	-15%	0%	-12%	-3%	79µM*	20%
O=C(c1ccccc1)C(CCc1ccccn1)CCc1ccccn1	u	3%	-1%	x	15%[57.1 µM]	9%[57.1 µM]
O=C(C1=C[C@H](C2CCCCC2)C[C@H](OCc2ccc(CO)cc2)O1)N1CCN(Cc2ccc3c(c2)OCO3)CC1	23µM*	0%	u	1%	17%	-3%
CCC1=C/C(=C/c2sc3ccccc3[n+]2CC)CC(C)(C)C1	1%	u	0%	-1%	u	5%[57.1 µM]
Cc1nc(N)nc(Nc2ccc(C#N)cc2)c1Br	1%	2%	4%	4%	36%	12%
COC(=O)C1=C[C@@H](C(=O)OC)[C@@H]2C3=C(C(=O)[C@@]2(C)NC(=O)c2ccccc2)[C@H](C)[C@@H]2C(=O)N(Cc4ccccc4)C(=O)[C@@H]2[C@@H]3C1	11%	x	-1%	x	8%	-4%
COc1ccc(CN(Cc2ccccc2)C(=O)c2ccccc2N)cc1COc1ccc(NC(C)=O)cc1	-10%	x	-2%	x	x	x
Cc1ccc(CNc2ncnc3cc(Cl)ccc23)cc1	21µM*	24%	-5%	-2%	17%	-2%
Cc1cc(C)c(NS(=O)(=O)c2ccc3c(c2)NC(=O)C(C)C(=O)N3)c(C)c1 (stereo not given)	-18%	0%	-7%	x	29%[57.1 µM]	12%[57.1 µM]
O=S(=O)(NCc1ccncc1)c1ccccc1	u	0%	-15%	3%	11%	-2%
CC(=O)Nc1sc(C)c(C)c1CN1CCN(Cc2ccccc2)CC1	4%	0%	0%	2%	31%[57.1 µM]	-7%[57.1 µM]
O=C(c1ccc(N2CCN(C(=O)c3ccccc3)CC2)cc1)c1cccc(F)c1	u	6%	0%	4%	-2%	-8%
CN(C)c1ccc(C(C(=O)NC2CCCCC2)N(Cc2ccco2)C(=O)c2snc(C(N)=O)c2N)cc1 (stereo not given)	15µM*	3%	u	1%	4%[57.1 µM]	4%[57.1 µM]
O=C(COC(=O)Cc1cccc(C(F)(F)F)c1)NCc1ccco1	3%	7%	7%	x	35µM*	-5%
CCOC(=O)N1CCc2c(sc3c2c(=O)n(Cc2ccccc2)c(=O)n3CC(=O)Nc2ccc(C)cc2C)C1	9%	1%	-1%	x	11%	-1%
CCCn1nc(NC(=O)c2cccs2)c2cc3ccccc3nc21	18µM*	0%	x	-1%	-3%	5%
Cc1sc2ncnc(SCc3ccco3)c2c1C	-9%	3.2µM*	9%	1%	-15%	-8%
CN=c1scc(-c2ccccc2F)n1/N=C/c1ccc[nH]1	u	-3%	1%	6%	3%[57.1 µM]	-3%[57.1 µM]
Cc1ccc(-n2c(=O)c3c4c(sc3n(Cc3cccc(Cl)c3)c2=O)CCC4)cc1C	-4%[9.27 µM]	1%	0%	x	8%	10%[2.29 µM]
Cc1c(S(=O)(=O)c2ccccn2)c(N)n(Cc2ccccc2)c1C	-5%	1%	5%	3%	11µM*	2%[57.1 µM]
CC(C)(C)c1ccc(C(=O)Nc2ccc(CN3CCS(=O)(=O)CC3)cc2)cc1	7.3µM*	-1%	-11%	x	19%	5%
SMILES	Nrf2 inh	Nrf2 activator	A549 tox	GALK inh	rTrxR1 inhibitor	TrxR1 substrate
COc1ccc(-c2csc3nc(-c4cccnc4)nc(N4CCC(C(N)=O)CC4)c23)cc1OC	-16%	11%	5%	-5%	-13%	-4%
CCOCCCNC1=C(Cl)C(=O)c2ccccc2C1=O	u	13%	-16%	4%	7.1µM*	-20%
Cc1ccc(C(=O)c2coc3cc([N+](=O)[O-])c(O)c([N+](=O)[O-])c23)cc1	u	7%	21µM*	-5%	u	-25%
CCC(C)C(=O)Nc1nc(C)c(-c2csc(Nc3cc(Cl)ccc3OC)n2)s1 (stereo not given)	8.2µM*	0%	-4%	2%	11%[57.1 µM]	6%[57.1 µM]
Cc1ccccc1COc1ccc(/C=N/NC(=O)c2nnn(-c3nonc3N)c2CN2CCC(C)CC2)cc1	22%	3%	-6%	3%	29%[57.1 µM]	-3%[57.1 µM]
Cc1ccc(S(=O)(=O)Nc2cccc3cccnc23)cc1	6.5µM*	u	-25%	3%	5%	-5%
COc1ccc2cc3cc(C(=O)NCCc4ccccc4)sc3nc2c1Cl	x	5%	7%	x	7%[57.1 µM]	1%[57.1 µM]
CN(C)c1ccc(C=c2c3ccccc3n3c2c2c([n+]3C)CCCC2)cc1	6.5µM*	-3%	21µM*	x	u	-15%
COc1cc2c(cc1OC)C(C)N(C(=O)c1cc3c(=O)oc4ccc(C)cc4c3s1)CC2 (stereo not given)	-20%	0%	-2%	x	79µM*	25%
Cc1nc2c(c(=O)n1CCC1=CCCCC1)c1nc3ccccc3nc1n2/N=C/c1ccccc1	u	1%	x	0%	-19%	-10%
CCc1ccc(NC(=S)N(Cc2ccc(Cl)cc2)Cc2ccc(C(=O)O)cc2)cc1	-24%	0%	-2%	1%	13%[57.1 µM]	3%[57.1 µM]
Fc1ccc(NC(=S)Nc2nccs2)cc1	-27%	u	u	0%	7.9µM*	1%
O=C(O)c1ccccc1-c1ccc(/C=C2\SC(=O)N(c3ccccc3)C2=O)o1	u	9%	u	1%	-26%	-8%
CCN(CC)C(=O)CSc1nc(-c2ccc(C)cc2)nc2c1Cc1c(CO)cnc(C)c1O2	-1%	0%	-2%	x	20µM*	-5%
CCS(=O)(=O)c1ccc(C(=O)N2CCN(c3nc4c(OC)ccc(C)c4s3)CC2)cc1	x	1%	-15%	x	10%[57.1 µM]	5%[57.1 µM]
Fc1ccc(C2=Nc3cccc4cccc(c34)N2)cc1	-9%	0%	0%	-1%	u	-4%
O=C(Nc1ccc2c(c1)OCCO2)c1ccc2ccccc2n1	u	7.9µM*	-10%	2%	35%[57.1 µM]	9%[57.1 µM]
Cc1cc(C)c(S(=O)(=O)NCCc2csc3nc(-c4ccc(Cl)cc4)nn23)c(C)c1	x	4%	-19%	x	16%[57.1 µM]	-3%[57.1 µM]
